From PubChem BioAssay (NCATS)
Results filed as inconclusive are left out. Values without a mark were called inactive. The call rests on the fitted dose curve; in most records, active means well fitted curve in the direction sought with a large enough effect; inconclusive means small, poorly fitted or top-dose-only effect, or another doubt; inactive means no such curve, though single readings can be large or run the other way.
On the % scale 0 is the no-effect control and ±100 the full control effect.

Assay: qHTS Assay for Identifying Gametocytocidal Compounds (AID 743244);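 further: actives lower the fluorescent signal which means gametocytes are killed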
Settings: P. falciparum 3D7 stage III-V gametocytes, alamarBlue, 72 h; max response: hits give low values
Procedure, shortened: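 A resazurin-based viability read-out was applied to mature P. falciparum gametocytes: 72 h compound treatment, then 24 h dye incubation, with falling fluorescence signalling gametocytocidal effect.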
Compound `[O]=[Bi][O]C(=O)[O][Bi]=[O]` has a max response of -0.353%. Work on `FC(F)(F)C(F)(F)C(F)(F)C(F)(F)C(F)(F)C(F)(F)F` yielded a max response of 13.2%. Compound `OCCN1CCN(CC/C=C2/c3ccccc3Sc3ccc(Cl)cc32)CC1` has a max response of -5.02%. Compound `C=CC(=O)O` has a max response of -1.82%. With `CC(=C\c1ccccc1)/C=C1/SC(=S)N(CC(=O)O)C1=O` the max response was 8.93%. In the case of `CC12CCC(C[N+](C)(CCC[N+](C)(C)C)C1)C2(C)C` (centres undefined), the max response is reported as -4.18%. For `O=S(=O)(O)CC(S)CS` (centres undefined), the max response was 3.76%. With `NC[C@@H]1CC[C@@H](N)[C@@H](O[C@H]2[C@H](O)[C@@H](O[C@H]3O[C@H](CO)[C@@H](O)[C@H](N)[C@H]3O)[C@H](N)C[C@@H]2N)O1` the max response was 4.25%. Compound `CCOC(=O)[C@@H](N)CS` has a max response of 0.746%. Compound `CCC(Oc1ccccc1)C(=O)N[C@@H]1C(=O)N2[C@@H]1SC(C)(C)[C@@H]2C(=O)O` (some centres undefined) has a max response of 14.1%. In the case of `COc1ccccc1N1CCN(CCCC(=O)c2ccc(F)cc2)CC1`, the max response is reported as 18%. With `CC(C)(C)NCC(O)CSc1nc(-c2ccc(C(N)=O)s2)cs1` (centres undefined) the max response was 20.6%. For `CC(C)(C)CC(C)(C)c1cc(Cc2cc(C(C)(C)CC(C)(C)C)cc(-n3nc4ccccc4n3)c2O)c(O)c(-n2nc3ccccc3n2)c1`, the max response was -7%. Work on `C[C@@H]1C/C=C/C=C/C=C/C=C/[C@H](O[C@@H]2O[C@H](C)[C@@H](O)[C@H](N)[C@@H]2O)C[C@@H]2O[C@](O)(C[C@@H](O)C[C@H]3O[C@@H]3/C=C/C(=O)O1)C[C@H](O)[C@H]2C(=O)O` yielded a max response of 15.6%.
